Reference: PubChem BioAssay
Active and inactive are the calls of the source. How the calls were made is not given here.

Each compound was assayed against Pantothenate synthetase (Mycobacterium tuberculosis (strain ATCC 25618 / H37Rv)) (UniProt P9WIL5) (assay: Coupled enzyme confirmation of inhibitors against recombinant Mtb PanC (AID 375;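 further: 0% = full reaction with vehicle and 100% = no enzyme background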)). Details: coupled enzyme assay; at 10 µM, hits give high values.
Chain of Pantothenate synthetase (Mycobacterium tuberculosis (strain ATCC 25618 / H37Rv)) (P9WIL5 whole entry, looked up): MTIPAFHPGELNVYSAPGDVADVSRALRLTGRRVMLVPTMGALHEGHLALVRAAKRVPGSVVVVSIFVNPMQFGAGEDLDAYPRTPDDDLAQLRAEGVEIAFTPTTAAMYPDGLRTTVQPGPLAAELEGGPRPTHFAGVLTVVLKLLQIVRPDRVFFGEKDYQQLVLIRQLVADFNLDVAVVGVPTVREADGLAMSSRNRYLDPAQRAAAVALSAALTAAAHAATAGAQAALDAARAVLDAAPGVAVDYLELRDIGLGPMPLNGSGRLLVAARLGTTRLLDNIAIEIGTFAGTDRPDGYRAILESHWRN

Compound | inhibition
O=C1NC(c2cccs2)Nc2ccccc21 (stereo not given) | 0% (inactive)
CC(=O)c1cc2c(=O)c3cc(C)ccc3oc2nc1C | 0% (inactive)
COc1ccc(C)cc1NC(=O)CNC(=O)Cn1ccc2ccccc2c1=O | 5% (inactive)
O=C(CSc1nnc(-c2ccccc2)c(-c2ccccc2)n1)N1CCOCC1 | 0% (inactive)
CC1CN=C(N(C(=O)Nc2ccccc2)c2ccc(S(=O)(=O)N3CCOCC3)cc2)S1 (stereo not given) | 0% (inactive)
COCCn1c(=O)[nH]c2cc(C(=O)N3CCN(Cc4ccc5c(c4)OCO5)CC3)ccc2c1=O | 0% (inactive)
COCCNC(=O)C(c1ccc(O)cc1)N(Cc1ccco1)C(=O)CCC(=O)Nc1nccs1 (stereo not given) | 1% (inactive)
O=C(CCOc1ccccc1)NCc1ccccc1 | 0% (inactive)
CC(C)c1nc(NCC2CCCO2)c(C#N)c2c1COC(C)(C)C2 (stereo not given) | 3% (inactive)
COc1ccc(C(c2nnnn2C2CCCC2)N2CCN(C3CCCC3)CC2)cc1OC (stereo not given) | 4% (inactive)
COc1ccc(C)cc1-n1nnnc1SCC(=O)Nc1cc(C)on1 | 0% (inactive)
COc1ccc(N2CCN(C(=O)CSc3nnc(Cn4nnc5ccccc54)n3C)CC2)cc1 | 0% (inactive)
CC(=O)Nc1ccc(S(=O)(=O)N(C2=NCC(C)S2)c2ccccc2)cc1 (stereo not given) | 0% (inactive)
COc1cccc(C(=O)Nc2ncc3c(n2)CC(C)CC3=O)c1 (stereo not given) | 5% (inactive)
O=C(CN1CCCN(S(=O)(=O)c2ccc(Br)cc2)CC1)Nc1ccc2c(c1)OCO2 | 4% (inactive)
CCC(C)C(NC(=O)C1CCC(C)CC1)C(=O)NCc1cccnc1 (stereo not given) | 6% (inactive)
COc1ccc(Cc2nnc3n2N=C(c2cc4ccccc4o2)CS3)cc1OC | 0% (inactive)
COc1ccc(CCn2c(-c3ccco3)nc3nc4ccccc4nc32)cc1 | 0% (inactive)
O=C(COC(=O)C1CC(=O)N(c2ccccc2)C1)c1ccccc1 (stereo not given) | 0% (inactive)
CCOC(=O)c1c2n(c3ccc(O)cc13)CCCCC2 | 0% (inactive)

Compound | inhibition
Cc1ccc(S(=O)(=O)C2(C(=O)Nc3nccs3)CC2)cc1 | 0% (inactive)
CCOC(=O)N1CCN(C(=O)CSc2nnc(Cc3ccccc3)o2)CC1 | 0% (inactive)
CN(C)CCOC(c1ccccc1)c1ccccc1 | 0% (inactive)
CCOC(=O)c1ccc(NC(=O)CSC2=NC(=O)C(CC)C(=O)N2)cc1 (stereo not given) | 3% (inactive)
CN(C)c1ccc(NC(=O)c2ccncc2)c2ccccc12 | 6% (inactive)
Cc1cccc(C2CC(c3ccc(Cl)cc3)Nc3nc(N)nn32)c1 (stereo not given) | 0% (inactive)
CCOC(=O)c1cc(-c2ccccc2)sc1N | 3% (inactive)
Cc1ccc2nc(SCC(=O)NCc3ccco3)c(C#N)cc2c1 | 0% (inactive)
COc1ccc(Oc2nc(Oc3ccc(OC)cc3)nc(Oc3ccc(OC)cc3)n2)cc1 | 0% (inactive)
Cc1ccc2c(c1)sc1ncc(NC(=O)c3ccccc3)c(=O)n12 | 2% (inactive)
CCNS(=O)(=O)c1c(C)cc(N2CCCC2=O)cc1C | 6% (inactive)
Cc1ccc(S(=O)(=O)NCCN2CCOCC2)cc1C | 3% (inactive)
CC(C)(Oc1ccc(CCNC(=O)c2ccc(Cl)cc2)cc1)C(=O)O | 0% (inactive)
O=c1[nH]c(SCc2ccccc2Cl)nc2c1CCCC2 | 0% (inactive)
CCC(C)(C(=O)NC1CCCCC1)N(CC1CCCO1)C(=O)c1ccccn1 (stereo not given) | 0% (inactive)
COc1cccc(NC(=O)Nc2cccs2)c1 | 0% (inactive)
Cc1ccc2c(c1)-c1c(cnn1CC(=O)NC(C)CCc1ccco1)CO2 (stereo not given) | 0% (inactive)
COc1ccc(CC(=O)N2CCOCC2)cc1OC | 2% (inactive)
CCc1ccc(NC(=O)CS(=O)CC(=O)NCC2OCCc3ccccc32)cc1 (stereo not given) | 0% (inactive)
CC(=O)Nc1ccc(NC(=O)c2ccccc2F)cc1 | 0% (inactive)
